Results filed as inconclusive are left out. Activity calls are given as the source filed them. Unless noted, calls follow the shape of the full dose curve.
Experiments:
[1] = Nuclear factor erythroid 2-related factor 2/antioxidant responsive element (Nrf2/ARE) small molecule agonists: luciferase reporter gene qHTS assay in human keratinocytes (AID 1919969); also: nearly all actives have a fitted effect of over 35% in size; also: potency is read from the fitted curve at half-maximal effect
[2] = target: Gonadotropin-releasing hormone receptor (Homo sapiens) (UniProt P30968); assay: Human gonadotropin-releasing hormone receptor (GnRHR) small molecule agonists, calcium flux assay in GnRHR-HEK293 cells (AID 1920063); also: nearly all actives have a fitted effect of over 35% in size
Gonadotropin-releasing hormone receptor (Homo sapiens), sequence (P30968 whole entry, looked up): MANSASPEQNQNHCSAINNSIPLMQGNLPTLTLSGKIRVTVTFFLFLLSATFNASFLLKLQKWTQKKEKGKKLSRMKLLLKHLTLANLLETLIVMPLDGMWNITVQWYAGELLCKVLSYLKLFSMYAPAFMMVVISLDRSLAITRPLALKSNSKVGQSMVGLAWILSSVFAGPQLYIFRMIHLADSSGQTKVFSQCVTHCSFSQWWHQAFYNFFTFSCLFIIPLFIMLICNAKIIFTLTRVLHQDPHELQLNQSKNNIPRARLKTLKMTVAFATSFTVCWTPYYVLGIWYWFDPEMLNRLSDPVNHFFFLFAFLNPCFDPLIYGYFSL
Outline: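 Calcium-dye fluorescence, Ex/Em=480/540, recorded every 1 sec over 3 min after compound addition to GnRHR-HEK293 cells. Cells had been seeded 18 hours earlier and dye-loaded for 1 hour at 37 C. Fifteen concentrations, triplicates.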

[3] = target: KiSS-1 receptor (Homo sapiens) (UniProt Q969F8); assay: Human kisspeptin (KISS1R) small molecule agonists, calcium flux assay in KISS1R-HEK293 cells (AID 1920064; active = well fitted activation curve with a large enough effect in the repeat runs)
KiSS-1 receptor (Homo sapiens), sequence (Q969F8 whole entry, looked up): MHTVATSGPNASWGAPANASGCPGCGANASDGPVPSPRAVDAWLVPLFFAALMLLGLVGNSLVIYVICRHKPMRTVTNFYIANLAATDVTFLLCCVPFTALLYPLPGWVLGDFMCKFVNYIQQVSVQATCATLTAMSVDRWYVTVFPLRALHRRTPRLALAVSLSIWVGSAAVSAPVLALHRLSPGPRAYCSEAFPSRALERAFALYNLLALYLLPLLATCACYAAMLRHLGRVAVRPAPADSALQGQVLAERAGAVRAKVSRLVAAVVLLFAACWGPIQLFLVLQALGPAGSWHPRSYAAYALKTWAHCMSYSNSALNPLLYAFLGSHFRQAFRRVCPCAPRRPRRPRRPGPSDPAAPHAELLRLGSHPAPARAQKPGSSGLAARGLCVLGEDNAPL
Outline: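 Calcium flux read-out: kinetic fluorescence at Ex/Em=480/540, 1 s intervals over 3 min, after pin-tool compound addition to dye-loaded KISS1R-HEK293 cells. Fifteen concentrations, triplicates.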

[4] = G protein-coupled receptor (GPCR) small molecule agonists, calcium flux assay: HEK293 wild type cell line counter screen (AID 1920065)
Outline: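 Agonist mode; 18 h seeding at 37 C, 1 h dye load at 37 C; compounds pinned from DMSO, ATP as positive control; kinetic fluorescence 480/540 nm, 3 min, 1 s reads; 15 concentrations, triplicate.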

[5] = p53 small molecule agonists, cell-based qHTS assay with human liver microsomes (AID 1963577);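 also: p53 response element beta-lactamase reporter cells with liver microsomes plus NADPH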
Outline: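 With metabolic activation: human liver microsomes (0.5 mg/mL final) plus NADPH (0.5 mg/mL final) added alongside compounds to p53RE-bla cells; 16 h 37 C exposure; beta-lactamase read by LiveBLAzer fluorescence.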

[6] = p53 small molecule agonists, cell-based qHTS assay with rat liver microsomes (AID 1963578)
Outline: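 Metabolic activation by rat liver microsomes and NADPH, each 0.5 mg/mL final, added right after compounds to p53RE-bla reporter cells (4,000/well, plated 5 h earlier). 16 h at 37 C, then LiveBLAzer substrate for 2 h at room temperature in the dark; fluorescence read-out.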

[7] = p53 small molecule agonists, cell-based qHTS assay with human liver microsomes: qHTS cell viability counter screen (AID 1963579); also: nearly all actives have a fitted effect of over 45% in size
Outline: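 Metabolic activation used human liver microsomes and NADPH, both 0.5 mg/mL final, over 16 hours at 37 C on p53RE-bla cells (4,000/well). Cytotoxicity measured by CellTiter-Glo luminescence, 30 min at room temperature.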

[8] = p53 small molecule agonists, cell-based qHTS assay with rat liver microsomes: qHTS cell viability counter screen (AID 1963580); also: nearly all actives have a fitted effect of over 45% in size
Outline: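 Cytotoxicity counter screen: intracellular ATP read by CellTiter-Glo luminescence in the p53 reporter wells. HCT-116 p53RE-bla cells were treated for 16 h at 37 C alongside rat liver microsomes and NADPH, each 0.5 mg/mL final.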

[9] = p53 small molecule agonists, cell-based qHTS assay: qHTS cell viability counter screen (AID 1963581); also: nearly all actives have a fitted effect of over 45% in size
Outline: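 Cytotoxicity read-out: ATP-based luminescence (CellTiter-Glo, 30 min RT) measured in the same wells as the p53 reporter assay, HCT-116 p53RE-bla cells, 16 h compound exposure at 37 C.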

[10] = p53 small molecule agonists, cell-based qHTS assay (AID 1963582; active = well fitted activation curve with a large enough effect in the signal ratio in the repeat runs, not every such curve was filed as active; the % refers to the signal ratio)
Outline: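 Fluorescence intensity read-out of a beta-lactamase reporter under a p53 response element. Cells were exposed to DMSO-dissolved compounds for 16 h at 37 C, then developed with FRET substrate for 2 h at RT.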

[11] = target: 5-hydroxytryptamine receptor 2A (Homo sapiens) (UniProt P28223); assay: 5-hydroxytryptamine receptor 2A (HTR2A) small molecule antagonists, cell-based qHTS assay (AID 1963586); also: nearly all actives have a fitted effect of over 45% in size
5-hydroxytryptamine receptor 2A (Homo sapiens), sequence (P28223 whole entry, looked up): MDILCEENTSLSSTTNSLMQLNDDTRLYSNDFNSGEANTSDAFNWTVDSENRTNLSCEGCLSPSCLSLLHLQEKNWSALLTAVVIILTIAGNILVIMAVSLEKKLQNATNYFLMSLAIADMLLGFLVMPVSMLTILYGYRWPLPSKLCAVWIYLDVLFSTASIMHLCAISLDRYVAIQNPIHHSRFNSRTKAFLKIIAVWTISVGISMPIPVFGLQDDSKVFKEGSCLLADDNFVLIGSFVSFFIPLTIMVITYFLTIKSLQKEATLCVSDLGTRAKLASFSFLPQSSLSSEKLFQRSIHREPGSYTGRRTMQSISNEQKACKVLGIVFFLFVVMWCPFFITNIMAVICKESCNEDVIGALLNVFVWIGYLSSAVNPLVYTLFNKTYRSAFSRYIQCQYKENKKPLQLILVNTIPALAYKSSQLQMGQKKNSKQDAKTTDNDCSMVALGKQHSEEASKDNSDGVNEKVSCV
Outline: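 CHO cells stably expressing human HTR2A were plated for 18 h at 37 C, then loaded with calcium dye for 1 h. Compounds were preincubated 5 min at room temperature before DOI (4 nM solution) was added. Kinetic fluorescence was read for 3 min.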

[12] = target: 5-hydroxytryptamine receptor 2A (Homo sapiens) (UniProt P28223); assay: 5-hydroxytryptamine receptor 2A (HTR2A) small molecule agonists, cell-based qHTS assay (AID 1963587); also: nearly all actives have a fitted effect of over 30% in size
Outline: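 Kinetic calcium-flux fluorescence (2 min, 1 sec intervals) after compound addition in agonist mode. HTR2A-CHO cells were cultured 18 h, then dye-loaded 1 h at 37 C.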

[13] = target: Muscarinic acetylcholine receptor M1 (Homo sapiens) (UniProt P11229); assay: Cholinergic receptor muscarinic 1 (CHRM1) small molecule antagonists, cell-based qHTS assay (AID 1963588); also: nearly all actives have a fitted effect of over 40% in size
Muscarinic acetylcholine receptor M1 (Homo sapiens), sequence (P11229 whole entry, looked up): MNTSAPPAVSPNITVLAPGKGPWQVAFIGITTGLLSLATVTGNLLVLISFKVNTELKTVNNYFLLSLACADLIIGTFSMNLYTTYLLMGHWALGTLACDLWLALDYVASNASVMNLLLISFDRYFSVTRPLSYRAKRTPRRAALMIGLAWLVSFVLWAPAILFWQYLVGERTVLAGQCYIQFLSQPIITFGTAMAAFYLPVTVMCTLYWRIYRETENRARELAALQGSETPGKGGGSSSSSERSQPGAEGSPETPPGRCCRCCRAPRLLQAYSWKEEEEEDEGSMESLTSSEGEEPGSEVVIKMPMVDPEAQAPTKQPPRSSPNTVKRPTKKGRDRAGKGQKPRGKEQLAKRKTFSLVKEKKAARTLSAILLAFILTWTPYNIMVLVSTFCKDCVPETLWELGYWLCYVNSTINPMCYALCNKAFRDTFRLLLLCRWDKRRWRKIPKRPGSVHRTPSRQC
Outline: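 Compounds were tested at 15 concentrations in three independent runs. Dye-loaded CHRM1-CHO cells were exposed 5 min at room temperature before stimulation by acetylcholine added at 50nM. Intracellular calcium was read kinetically on FDSS for 3 min.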

[14] = target: Muscarinic acetylcholine receptor M1 (Homo sapiens) (UniProt P11229); assay: Cholinergic receptor muscarinic 1 (CHRM1) small molecule agonists, cell-based qHTS assay (AID 1963589); also: nearly all actives have a fitted effect of over 35% in size
Outline: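 Calcium flux read-out: kinetic fluorescence at 1 sec intervals after pin-tool compound addition to dye-loaded CHRM1-CHO cells (human M1). Agonist mode; 15 concentrations tested in triplicate independent runs.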

[15] = cAMP Responsive Elements (CRE) small molecule agonists, cell-based qHTS assay (AID 1963590)
Outline: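 Beta-lactamase reporter readout: LiveBLAzer B/G FRET substrate, 2 h at room temperature, added after 3 h compound treatment of CRE-bla HEK 293T cells at 37 C/5% CO2.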

[16] = cAMP Responsive Elements (CRE) small molecule antagonists, cell-based qHTS assay (AID 1963591; active = well fitted inhibition curve with a large enough effect in the signal ratio in the repeat runs, not every such curve was filed as active; the % refers to the signal ratio)
Outline: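 HEK293T CRE-bla; 18 h preincubation; compound pin-transfer; NKH477 0.25 uM final, 3 h, 37 C; LiveBLAzer FRET substrate 2 h RT.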

[17] = target: Beta-2 adrenergic receptor (Homo sapiens) (UniProt P07550); assay: Adrenergic beta2 receptor (ADRB2) small molecule antagonists, cell-based qHTS assay (AID 1963592); also: series mostly up to about 92 µM; nearly all actives have a fitted effect of over 50% in size
Beta-2 adrenergic receptor (Homo sapiens), sequence (P07550 whole entry, looked up): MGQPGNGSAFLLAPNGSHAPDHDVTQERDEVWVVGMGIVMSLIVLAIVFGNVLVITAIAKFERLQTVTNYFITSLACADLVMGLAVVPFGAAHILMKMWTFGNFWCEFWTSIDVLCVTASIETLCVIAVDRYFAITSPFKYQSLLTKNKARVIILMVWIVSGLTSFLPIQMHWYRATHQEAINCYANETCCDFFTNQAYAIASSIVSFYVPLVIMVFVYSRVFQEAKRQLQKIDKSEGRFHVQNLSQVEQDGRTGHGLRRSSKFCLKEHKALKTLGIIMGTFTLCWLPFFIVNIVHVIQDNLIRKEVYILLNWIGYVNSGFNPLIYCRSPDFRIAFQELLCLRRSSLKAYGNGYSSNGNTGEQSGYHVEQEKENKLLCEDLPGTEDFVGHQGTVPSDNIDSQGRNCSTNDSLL
Outline: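 Assay format: CHO-ADRB2 cells, 18-20hr seeding at 37C/5% CO2, then compound plus 1nM isoproterenol agonist mix for 0.5hr RT. Homogeneous time-resolved fluorescence cAMP detection after 1hr, expressed as 665/615 nm ratio.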

[18] = target: D(2) dopamine receptor (Homo sapiens) (UniProt P14416); assay: Dopamine D2 receptor (DRD2) small molecule agonists, cell-based qHTS assay (AID 1963594); also: nearly all actives have a fitted effect of over 35% in size
D(2) dopamine receptor (Homo sapiens), sequence (P14416 whole entry, looked up): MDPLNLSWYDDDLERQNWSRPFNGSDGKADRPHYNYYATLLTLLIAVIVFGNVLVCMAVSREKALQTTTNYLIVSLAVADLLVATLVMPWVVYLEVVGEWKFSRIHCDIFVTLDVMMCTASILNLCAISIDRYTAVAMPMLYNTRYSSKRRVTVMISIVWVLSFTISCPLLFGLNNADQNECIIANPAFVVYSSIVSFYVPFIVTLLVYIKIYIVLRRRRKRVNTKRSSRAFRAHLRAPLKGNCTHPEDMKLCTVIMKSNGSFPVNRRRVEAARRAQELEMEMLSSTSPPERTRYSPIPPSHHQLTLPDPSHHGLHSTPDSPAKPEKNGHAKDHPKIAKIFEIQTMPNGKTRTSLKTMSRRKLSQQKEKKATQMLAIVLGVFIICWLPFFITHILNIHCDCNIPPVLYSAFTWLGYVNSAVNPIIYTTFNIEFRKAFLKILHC
Outline: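 cAMP accumulation in DRD2-HEK293 cells measured by HTRF after 1 h detection; compounds added 10 min before NKH477 (200nM […]) forskolin-analogue stimulation, 30 min at room temperature, with Ro20-1724 present at 0.1 mM final.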

[19] = target: D(2) dopamine receptor (Homo sapiens) (UniProt P14416); assay: Dopamine D2 receptor (DRD2) small molecule antagonists, cell-based qHTS assay (AID 1963595; active = well fitted inhibition curve with a large enough effect in the signal ratio in the repeat runs, with a control signal flat; the % refers to the signal ratio)
Outline: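 HEK293 cells stably expressing DRD2 were preincubated with 0.1 mM Ro20-1724, then with compound for 10 min at room temperature. Cells were stimulated with 200 nM NKH477 plus 12 nM quinpirole for 30 min, and cAMP was read by HTRF.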

[20] = target: Beta-2 adrenergic receptor (Homo sapiens) (UniProt P07550); assay: Adrenergic beta2 receptor (ADRB2) small molecule agonists, cell-based qHTS assay (AID 1963593);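 also: CHO cells stably overexpressing human ADRB2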
Outline: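 CHO cells stably over-expressing ADRB2 were plated overnight at 37C, then dosed with compounds plus a stimulation mix containing 100uM IBMX and 25uM Ro-20-1724 for 0.5hr at room temperature. cAMP was measured by HTRF competition, 1hr.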

Measured: Potency

CCCCCCCC/C=C\CCCCCCCCCCCC(=O)O
not listed: [20]
inactive: all other assays above

CC(=O)Nc1ccc(S(=O)(=O)Nc2cc(C)on2)cc1
not listed: [17] | [20]
inactive: all other assays above

c1ccc(CCCc2ccccn2)cc1
not listed: [20]
inactive: all other assays above

CC(C)(C)c1cc(C=O)cc(C(C)(C)C)c1O
not listed: [13] | [20]
inactive: all other assays above

CC(C)=CCC[C@@](C)(O)[C@H]1CC=C(C)CC1
not listed: [12] | [20]
inactive: all other assays above

O=C1c2ccccc2C(=O)C1c1nc2ccccc2c(Br)c1O
active: [1] 24.3 µM
not listed: [15] | [16] | [17]
inactive: all other assays above

O=C(O)c1snc(Cl)c1Cl
active: [1] 68.6 µM
not listed: [20]
inactive: all other assays above

Reference: PubChem BioAssay (Tox21)
